Where “and” joins values, the source holds several entries; their conditions need not be identical. Identical values can stand only once. Inconclusive results are not listed. Calls of active or inactive are those of the source. Unless noted, the call rests on the fitted dose curve; in most records, active means well fitted curve in the direction sought with a large enough effect; inconclusive means small, poorly fitted or top-dose-only effect, or another doubt; inactive means no such curve, though single readings can be large; an effect the other way counts as inactive or inconclusive.
What was measured:
[1] = Cell Viability - BJ (AID 421; calls by dose curve;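 further: potency means the concentration at half of the fitted maximal effect; cells exposed to compound for 40 hours at 37 °C before readout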); details: BJ fibroblast viability, qHTS
Outline: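 Normal human BJ foreskin fibroblasts, 1500/well in complete medium, treated 40 hr at 37 °C. Cellular ATP by CellTiter-Glo luminescence; normalized to DMSO and 100 uM tamoxifen, AC50 from Hill fit.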

[2] = Cell Viability - Jurkat (AID 426;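 active means dose-dependent loss of cell ATP signal giving a full or clear fitted curve, ranked by lower potency value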; further: potency means the concentration at half of the fitted maximal effect); details: qHTS
Outline: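 Jurkat (clone E6-1, human T-cell leukemia) cells, 5000/well in complete medium, were exposed to compound for 40 hr at 37 °C. Viability was read as intracellular ATP by CellTiter-Glo luminescence; AC50 came from Hill fits of concentration-response data.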

[3] = molecular target: Cytochrome P450 3A4 (Homo sapiens) (UniProt P08684); experiment: qHTS Assay for Activators of Cytochrome P450 3A4 (AID 885); further: nearly all actives have a fitted effect of over 65% in size
Cytochrome P450 3A4 (Homo sapiens), sequence (P08684 whole entry, looked up): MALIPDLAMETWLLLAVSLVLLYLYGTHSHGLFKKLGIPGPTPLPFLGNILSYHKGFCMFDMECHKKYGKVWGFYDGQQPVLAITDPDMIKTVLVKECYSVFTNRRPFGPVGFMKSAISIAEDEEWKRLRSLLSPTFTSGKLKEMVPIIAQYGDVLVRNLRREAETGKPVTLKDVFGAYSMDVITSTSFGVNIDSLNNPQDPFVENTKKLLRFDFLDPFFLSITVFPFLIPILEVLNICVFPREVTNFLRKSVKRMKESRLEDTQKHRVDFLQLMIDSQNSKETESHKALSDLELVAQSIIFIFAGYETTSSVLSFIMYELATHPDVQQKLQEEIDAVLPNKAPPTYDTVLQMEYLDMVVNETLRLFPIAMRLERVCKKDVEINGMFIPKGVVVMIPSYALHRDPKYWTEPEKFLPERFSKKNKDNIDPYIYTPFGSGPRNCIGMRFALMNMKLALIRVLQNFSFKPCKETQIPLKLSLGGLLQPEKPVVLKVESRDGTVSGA
Outline: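 Human CYP3A4 (20 nM) with Luciferin-PPXE at 25 uM (its KM) in 200 mM KPO4; 10 min compound preincubation, then NADPH regeneration and 60 min reaction at RT. Luciferin read by luminescence; normalized to 57 uM ketoconazole full inhibition.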

[4] = MultiTox-Fluor Cytotoxicity Assay - LYMP1-003 - Live Cells (AID 962); further: potency means the concentration at half of the fitted maximal effect
Outline: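 LYMP1-003 human lymphoblastoid cells (2500/well) in complete medium were preincubated 5 hr at 37 C, then exposed to compounds for 16 hr at 37 C. Live-cell protease cleavage of GF-AFC read by fluorescence (Ex/Em 405/510); AC50 from Hill fits.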

[5] = Cell Viability - LYMP2-008 (AID 980); further: nearly all actives have a fitted effect of over 60% in size; further: potency means the concentration at half of the fitted maximal effect
Outline: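 Human lymphoblastoid cells (2500/well) were plated, held 5 hr at 37 C, then exposed to compounds for 24 hr at 37 C in complete medium. Intracellular ATP was read by CellTiter-Glo luminescence; AC50 from Hill-fitted concentration-response.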

[6] = qHTS assay for environmental chemicals that activate the Aryl hydrocarbon Receptor (AhR) signaling pathway (AID 651777); details: 1A2-DRE human hepatoma cells, luciferase, 24 h; activation: stronger effect = higher value; further: nearly all actives have a fitted effect of over 15% in size; further: potency means the concentration at half of the fitted maximal effect; on activation: % of control where 0% means no effect
Outline: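 Human hepatoma 1A2-DRE cells, stably carrying a dioxin response element and CYP1A2 promoter driving luciferase, were exposed to compounds for 24 hr at 37 C and 5% CO2. Luciferase signal was then read after 30 min One-Glo at room temperature.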

[7] = qHTS assay for small molecule agonists of the antioxidant response element (ARE) signaling pathway measured by Nrf2-dependant transcriptional activity - cell viability counter screen (AID 720653; active means well fitted curve in the direction sought with a large enough effect in the repeat runs; an effect the other way counts as inactive or inconclusive; further: potency means the concentration at half of the fitted maximal effect; on max response: on the % scale 0 is the no-effect control and ±100 the full control effect); details: ARE-bla HepG2 viability, CellTiter-Glo ATP luminescence, 16 h; max response: stronger effect = lower value
Outline: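 ARE-bla HepG2 cells treated with compounds for 16 h at 37C; this counter screen measures viability as intracellular ATP by CellTiter-Glo luminescence after 30 min at room temperature.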

[8] = molecular target: Cytochrome P450 1A2 (Homo sapiens) (UniProt P05177); experiment: p450-cyp1a2 (AID 410; calls by dose curve; further: potency means the concentration at half of the fitted maximal effect)
Cytochrome P450 1A2 (Homo sapiens), sequence (P05177 whole entry, looked up): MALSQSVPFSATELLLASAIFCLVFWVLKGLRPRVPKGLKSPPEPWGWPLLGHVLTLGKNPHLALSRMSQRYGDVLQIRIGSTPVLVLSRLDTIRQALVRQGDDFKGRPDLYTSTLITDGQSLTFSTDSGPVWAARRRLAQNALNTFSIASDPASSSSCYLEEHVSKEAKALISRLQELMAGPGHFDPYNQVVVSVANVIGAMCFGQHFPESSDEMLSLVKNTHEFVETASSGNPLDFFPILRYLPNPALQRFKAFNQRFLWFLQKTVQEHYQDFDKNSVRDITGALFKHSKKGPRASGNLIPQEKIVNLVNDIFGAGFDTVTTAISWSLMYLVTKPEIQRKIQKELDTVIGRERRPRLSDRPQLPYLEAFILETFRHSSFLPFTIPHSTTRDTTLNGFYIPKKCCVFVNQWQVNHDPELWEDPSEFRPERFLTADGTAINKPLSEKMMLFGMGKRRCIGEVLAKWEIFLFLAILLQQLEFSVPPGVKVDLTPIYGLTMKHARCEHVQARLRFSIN
Outline: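 Human CYP1A2 (20nM) demethylated Luciferin-ME at its Km (100uM) in 100mM KPO4. After 10 min compound preincubation, NADPH regeneration ran the reaction 60 min at room temperature. Luciferin was read by luminescence, normalized to 57 uM furafylline.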

[9] = molecular target: Glucocorticoid receptor (Homo sapiens) (UniProt P04150); experiment: GR-EFC Redistribution (AID 451; calls by dose curve; further: potency means the concentration at half of the fitted maximal effect); details: CHO-K1 GR-EFC translocation, beta-gal luminescence, 2 h
Glucocorticoid receptor (Homo sapiens), sequence (P04150 whole entry, looked up, the tested form may be a part): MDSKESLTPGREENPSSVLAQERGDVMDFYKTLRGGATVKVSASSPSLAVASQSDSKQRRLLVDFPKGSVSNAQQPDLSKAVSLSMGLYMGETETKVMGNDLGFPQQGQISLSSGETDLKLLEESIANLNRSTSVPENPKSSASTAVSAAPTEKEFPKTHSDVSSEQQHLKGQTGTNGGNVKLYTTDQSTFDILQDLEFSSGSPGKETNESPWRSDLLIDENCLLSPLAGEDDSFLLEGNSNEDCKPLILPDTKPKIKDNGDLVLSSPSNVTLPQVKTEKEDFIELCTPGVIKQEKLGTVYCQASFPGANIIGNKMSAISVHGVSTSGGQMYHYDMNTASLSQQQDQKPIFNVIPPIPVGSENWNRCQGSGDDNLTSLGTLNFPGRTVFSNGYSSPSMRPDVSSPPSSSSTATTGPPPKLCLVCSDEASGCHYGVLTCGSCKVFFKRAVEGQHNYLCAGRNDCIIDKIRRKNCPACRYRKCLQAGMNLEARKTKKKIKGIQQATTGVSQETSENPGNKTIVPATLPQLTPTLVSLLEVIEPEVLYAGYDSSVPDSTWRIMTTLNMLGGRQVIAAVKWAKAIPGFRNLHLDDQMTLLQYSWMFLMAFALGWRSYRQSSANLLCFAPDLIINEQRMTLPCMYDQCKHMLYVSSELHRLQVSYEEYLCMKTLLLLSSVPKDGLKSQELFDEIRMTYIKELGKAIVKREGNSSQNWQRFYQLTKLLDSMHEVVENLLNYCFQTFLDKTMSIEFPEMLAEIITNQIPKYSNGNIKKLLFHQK
Outline: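 CHO-K1 cells expressing nuclear EA and GR-ED fragments of b-gal; compounds titrated up to 46 uM final, 2 h at 37 C. GR nuclear translocation read as complemented b-gal luminescence after 1 h RT detection.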

[10] = molecular target: Mitogen-activated protein kinase 10 (Mus musculus) (UniProt Q61831); experiment: JNK3 AlphaScreen Assay (AID 530; active means well fitted curve in either direction with a large enough effect, not every such curve was filed as active;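 further: kinase came from lysate of stimulated human HepG2 cells; signal reports phosphorylation of biotinylated GST-cJun 1-79 at Ser73 with 10 µM ATP; on the % scale 0 is the no-effect control and ±100 the full control effect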)
Outline: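 qHTS format: compounds tested as titrations against IL-1beta/TNF-alpha-activated HepG2 lysate JNK3 with biotin-GST-cJun substrate and 10 uM ATP at room temperature. Loss of anti-phospho-cJun AlphaScreen signal indicates inhibition.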

[11] = molecular target: Cytochrome P450 2D6 (Homo sapiens) (UniProt P10635); experiment: qHTS Assay for Inhibitors and Substrates of Cytochrome P450 2D6 (AID 891); further: nearly all actives have a fitted effect of over 60% in size; further: potency means the concentration at half of the fitted maximal effect
Cytochrome P450 2D6 (Homo sapiens), sequence (P10635 whole entry, looked up): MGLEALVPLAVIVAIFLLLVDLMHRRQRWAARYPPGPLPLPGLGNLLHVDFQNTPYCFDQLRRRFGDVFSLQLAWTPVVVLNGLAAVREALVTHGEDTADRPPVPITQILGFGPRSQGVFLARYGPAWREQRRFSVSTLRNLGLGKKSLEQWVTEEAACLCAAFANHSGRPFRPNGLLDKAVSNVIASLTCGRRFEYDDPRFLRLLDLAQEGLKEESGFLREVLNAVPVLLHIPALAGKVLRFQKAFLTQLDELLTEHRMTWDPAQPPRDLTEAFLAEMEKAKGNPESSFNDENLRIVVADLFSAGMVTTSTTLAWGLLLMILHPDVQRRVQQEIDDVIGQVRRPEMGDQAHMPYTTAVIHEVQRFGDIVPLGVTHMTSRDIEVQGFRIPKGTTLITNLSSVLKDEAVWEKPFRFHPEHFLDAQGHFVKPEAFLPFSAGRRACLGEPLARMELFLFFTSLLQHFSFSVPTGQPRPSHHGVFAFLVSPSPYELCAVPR
Outline: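 Human CYP2D6 (5 nM) with 30 uM Luciferin-ME EGE (at Km) in 100 mM KPO4, compound preincubated 10 min, then NADPH regeneration system for 60 min at room temperature. Luciferin read by luminescence; normalized to 1.43 uM quinidine.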

[12] = Cell Viability - SK-N-SH (AID 435; calls by dose curve;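 further: potency means the concentration at half of the fitted maximal effect; compound exposure lasted 40 h at 37 °C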); details: SK-N-SH neuroblastoma cell viability qHTS
Outline: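 SK-N-SH human neuroblastoma cells (1500/well) were exposed to compounds in complete medium for 40 h at 37 °C, and intracellular ATP was then measured by CellTiter-Glo luminescence. AC50 was taken from Hill fits, normalized to DMSO and 100 uM tamoxifen.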

[13] = Cellular Toxicity (caspase-3) Renal Proximal Tubule (AID 667); details: renal proximal tubule cells; at 91.7 µM (top of the series) unless noted;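 further: cells exposed to compound for 16 hours at 37 °C before detection; 0% = DMSO basal and 100% = 10 µM staurosporine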
Outline: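 Primary rat proximal tubule cells, 1000/well, 5 h plating at 37 °C, then compound 16 h at 37 °C. Caspase-Glo 3/7 reagent, 1 h RT, luminescence. Normalized to DMSO (basal) and 10 uM staurosporine (100%); Hill-fit AC50.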

[14] = MultiTox-Fluor Cytotoxicity Assay - LYMP1-002 - Live Cells (AID 955); further: potency means the concentration at half of the fitted maximal effect
Outline: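 Human lymphoblastoid LYMP1-002 cells, 2500/well in complete medium, rested 5 hr at 37 C, then exposed to compounds for 16 hr at 37 C. Live-cell protease cleavage of GF-AFC read by fluorescence (Ex/Em 405/510) after 60 min at room temperature; AC50 from Hill fits.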

[15] = Cell Viability - Hek293 (AID 427;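 active means compounds whose dose-response curve shows a full or clear partial loss of cell viability, called from curve shape rather than a numeric limit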;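 further: potency means the concentration at half of the fitted maximal effect; cells exposed to compound for 40 hours at 37 °C before reading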); details: qHTS
Outline: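 HEK293 cells in complete medium were exposed to compound for 40 hr at 37 °C, then cellular ATP was read by CellTiter-Glo luminescence. Data were normalized to DMSO (basal) and 100 uM tamoxifen (100% inhibition), and AC50 came from Hill fits.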

[16] = Cell Viability - MRC5 (AID 434; calls by dose curve;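 further: potency means the concentration at half of the fitted maximal effect; potency reflects cytotoxicity seen as loss of intracellular ATP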); details: MRC5 lung fibroblast viability, qHTS
Outline: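 MRC5 normal human lung fibroblasts, 1500 cells/well, exposed to compound for 40 hr at 37 C. Cellular ATP was read by CellTiter-Glo luminescence; data normalized to DMSO and 100 uM tamoxifen, with AC50 from Hill fits.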

[17] = molecular target: Cytochrome P450 2C9 (Homo sapiens) (UniProt P11712); experiment: qHTS Assay for Inhibitors and Substrates of Cytochrome P450 2C9 (AID 883); further: on the % scale 0 is the no-effect control and ±100 the full control effect; nearly all actives have a fitted effect of over 60% in size
Cytochrome P450 2C9 (Homo sapiens), sequence (P11712 whole entry, looked up): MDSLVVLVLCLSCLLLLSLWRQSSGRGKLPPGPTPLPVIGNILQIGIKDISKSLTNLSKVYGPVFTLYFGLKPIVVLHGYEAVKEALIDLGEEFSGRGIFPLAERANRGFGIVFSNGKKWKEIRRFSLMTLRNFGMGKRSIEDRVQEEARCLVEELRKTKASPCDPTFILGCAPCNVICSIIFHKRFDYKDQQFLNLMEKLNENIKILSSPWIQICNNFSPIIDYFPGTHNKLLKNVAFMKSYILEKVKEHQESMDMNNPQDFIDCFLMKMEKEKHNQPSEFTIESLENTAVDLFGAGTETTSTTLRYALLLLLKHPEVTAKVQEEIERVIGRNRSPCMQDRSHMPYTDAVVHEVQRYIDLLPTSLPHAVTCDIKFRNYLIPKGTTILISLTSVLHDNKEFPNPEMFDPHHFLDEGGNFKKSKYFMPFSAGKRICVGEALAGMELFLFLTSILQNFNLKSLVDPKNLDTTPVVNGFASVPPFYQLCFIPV
Outline: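 10nM CYP2C9 + 100uM Luciferin-H (=KM), 25mM KPO4; cpd 10 min 37C; NADPH regen, 60 min 37C; stop/detect with P450 Glo-Buffer 20 min; luminescence. Norm. to 57uM sulphaphenazole as full inhibition.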

[18] = molecular target: Cytochrome P450 2C19 (Homo sapiens) (UniProt P33261); experiment: qHTS Assay for Inhibitors and Substrates of Cytochrome P450 2C19 (AID 899); further: on the % scale 0 is the no-effect control and ±100 the full control effect; nearly all actives have a fitted effect of over 60% in size
Cytochrome P450 2C19 (Homo sapiens), sequence (P33261 whole entry, looked up): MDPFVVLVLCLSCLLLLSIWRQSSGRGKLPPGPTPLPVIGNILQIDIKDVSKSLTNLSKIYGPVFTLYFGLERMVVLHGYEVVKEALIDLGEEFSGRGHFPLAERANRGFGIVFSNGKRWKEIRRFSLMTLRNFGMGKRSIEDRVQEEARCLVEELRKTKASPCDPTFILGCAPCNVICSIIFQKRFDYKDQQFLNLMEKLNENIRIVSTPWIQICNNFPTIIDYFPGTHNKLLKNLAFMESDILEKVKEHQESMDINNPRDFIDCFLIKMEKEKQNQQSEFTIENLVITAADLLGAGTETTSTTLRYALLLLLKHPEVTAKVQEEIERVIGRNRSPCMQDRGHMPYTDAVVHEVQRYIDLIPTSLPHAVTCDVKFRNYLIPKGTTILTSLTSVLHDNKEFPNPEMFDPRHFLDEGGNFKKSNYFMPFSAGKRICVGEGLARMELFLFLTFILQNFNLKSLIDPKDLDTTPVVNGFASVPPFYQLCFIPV
Outline: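 Luminescent read-out of luciferin formed from Luciferin-H EGE (10uM, equal to KM). Enzyme 5nM in 50mM KPO4; compound added, 10 min at 37C, then NADPH regenerating system for 60 min at 37C. Full inhibition defined by 57uM ketoconazole.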

CC(C)CC(C)Nc1ccc(Nc2ccccc2)cc1 (stereo not drawn)
active: Potency [2] 64.1 µM | Potency [4] 50.1 µM | Potency [5] 39.8 µM
inactive: Potency [1] > 92 µM | Potency [3] | activation [6] 10.8% | max response [7] -3.35%

CN(CCc1ccc(Cl)c(Cl)c1)[C@H]1CCCC[C@H]1N1CCCC1
inactive: Potency [9] > 46 µM | outcome [10] | Potency [3]
active: Potency [8] 31.6 µM | Potency [11] 6.3 nM

O=C(CCl)c1ccccc1
active: Potency [1] 39.2 µM | Potency [2] 9.5 µM | Potency [12] 15.4 µM | Potency [14] 31.6 µM | Potency [4] 39.8 µM | Potency [5] 12.6 µM
inactive: caspase-3 activation [13] -4.24% | activation [6] -0.199% and 2.38% | max response [7] -32.5% and -9.07%

Nc1ccccc1C(=O)OCCc1ccccc1
active: Potency [6] 44.7 µM
inactive: Potency [1] > 92 µM | Potency [2] > 92 µM | Potency [15] > 92 µM | Potency [16] > 92 µM | Potency [12] > 92 µM | caspase-3 activation [13] -20.4% | Potency [3] | Potency [14] | Potency [4] | Potency [5] | max response [7] 0.51%

Cc1ccc2ccccc2c1C
inactive: Potency [1] > 92 µM | Potency [2] > 92 µM | Potency [15] > 92 µM | Potency [16] > 92 µM | Potency [12] > 92 µM | activation [6] 1.49% | max response [7] 9.36%

CCCCCCCCn1sccc1=O
inactive: Potency [1] > 92 µM | outcome [10] | caspase-3 activation [13] -21.1% | Potency [3] | activation [6] 1.42% and -3.52%
active: Potency [2] 7.52 µM | Potency [15] 35.3 µM | Potency [16] 10.7 µM | Potency [12] 14.2 µM | Potency [14] 7.94 µM | Potency [4] 15.8 µM | Potency [5] 7.94 µM | Potency [7] 50.1 µM

COc1cc2c(cc1OC)[C@]13CCN4CC5=CCO[C@@H]6CC(=O)N2[C@@H]1[C@H]6[C@@H]5C[C@H]43
inactive: Potency [8] | outcome [10] | Potency [17] | Potency [11] | Potency [18]
